Only some compounds are listed: those with a hit (about 11% of all), similar ones and a draw of the others.
Vaccinia mCherry – inhibitors of vaccinia virus infection (mCherry reporter signal) | Vaccinia virus mCherry reporter infection, fluorescence | 310,000 compounds, 0.63% hits | Potency, µM (highest dose often 36.5 µM), inactives show at the highest dose activity change, negative = inhibition, usual class: inhibitors; calls by dose curve; tested in A549 cells; also: % is scaled to controls: 0 for no effect and ±100 for the full control effect; nearly all actives have a fitted effect of over 35% in size
VACV Venus inh – inhibitors of vaccinia virus (Venus reporter). Potency, µM (series often up to 36.5 µM), for the others: top-dose activity change, negative = inhibition, hits mostly inhibitors. 330,000 compounds, 0.46% hits. Vaccinia virus Venus reporter expression, fluorescence; calls by dose curve; tested in A549 cells; also: % is scaled to controls: 0 for no effect and ±100 for the full control effect; nearly all actives have a fitted effect of over 30% in size
Pf growth 96h – P. falciparum growth inhibition at 96 hours; P. falciparum luciferase reporter growth, 96 h; Potency, µM (series often up to 28.7 µM), for the others: top-dose activity change, negative = inhibition, most hits filed as inhibitors; 320,000 compounds, 6.9% hits; also: % is scaled to controls: 0 for no effect and ±100 for the full control effect
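Parasite growth measured via integrated firefly luciferase reporter in P. falciparum. Infected erythrocytes at 2% hematocrit, 0.05% parasitemia final were treated 96 hours at 37 C under 5% CO2, and luminescence was read.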
HCV inh – HCV inhibition; 340,000 compounds, 3.4% hits; Potency, µM (doses to about 41.8 µM), inactives show at the top dose activity change, negative = inhibition, hits mostly inhibitors; Huh7.5.1 HCVcc-Cre infection, luciferase reporter, 44 h; also: % is scaled to controls: 0 for no effect and ±100 for the full control effect
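Compounds are dispensed onto cells plated 4 h earlier at 1,000 per well, with HCVcc-Cre virus (about 0.5 moi) added next. Following 44 h of culture, luminescent signal is measured for 15 sec after 15 min with substrate at room temperature.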
Pf growth 48h – P. falciparum growth inhibition at 48 hours (one generation) | P. falciparum luciferase growth in erythrocytes, 48 h | AID 504832 | Potency, µM (highest dose often 28.7 µM), without a hit: top-dose activity change, negative = inhibition, most hits filed as inhibitors | 310,000 compounds, 5.9% hits; also: % is scaled to controls: 0 for no effect and ±100 for the full control effect
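Read-out is firefly luciferase luminescence from an integrated reporter in P. falciparum, so falling signal marks reduced parasite growth. Infected erythrocytes were at 2% hematocrit and 0.1% parasitemia (final) in Albumax-supplemented RPMI 1640.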
NS1 function inh – inhibitors of influenza NS1 protein function | Potency, µM (titrated, usually from 46.1 µM), for the others: at the highest dose activity, positive = more growth | 270,000 compounds, 0.4% hits | AID 2326; calls by dose curve; also: actives are rising curves; nearly all actives have a fitted effect of over 50% in size
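Recovery from NS1-induced slow growth read by OD600 in budding yeast switched to galactose assay medium (pH 6.0, -URA) at 1:100 dilution. Compound 23 nl per well; the matching strain lacking NS1 serves as control.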
* marks the source's active call; other numbers are inactive results; i = inactive; u = inconclusive; x = no result given; [ ] = remark or other dose. Unless noted, calls follow the shape of the dose curve; as a rule, active = well fitted inhibition curve with a large enough effect; inconclusive = small, poorly fitted or top-dose-only effect, or another doubt; inactive = no such curve, though single readings can be large or run the other way. Potency is read from the fitted curve at half-maximal effect.

SMILES | Vaccinia mCherry | VACV Venus inh | Pf growth 96h | HCV inh | Pf growth 48h | NS1 function inh
c1ccc(CCN2CCN(c3ncnc4c3cnn4-c3ccccc3)CC2)cc1 | x | x | x | u | u | -32%
COc1ccc(NS(=O)(=O)c2cccc(C(=O)NCC(c3ccco3)N3CCCC3)c2)cc1 (configuration not stated) | u | -9% | 15µM* | -5% | u | x
CC(C)(C)OC(=O)N1CCC(c2c(C(=O)NCCN3CCC(Cc4ccccc4)CC3)cnn2-c2cccc(Cl)c2)CC1 | 11µM* | 11µM* | x | x | x | x
CCOC(=O)c1c(NC(=O)CSc2ncccn2)sc2c1CCN(Cc1ccccc1)C2 | x | x | 7.4µM* | u | u | -5%
O=C(Nc1ccncc1)c1ccc(Cl)c(S(=O)(=O)N2CCCCC2)c1 | -4% | -20% | 1.9µM* | 10µM* | u | x
Nc1nnc(SCC(=O)Nc2ccc3c(c2)OCCO3)s1 | x | x | x | 14% | 38% | 1%
Cc1nn(-c2ccccc2)c2c1N(CC(=O)N1CCN(c3cccc(Cl)c3)CC1)C(=O)CS2 | 8% | 3% | x | x | x | x
Cc1ccc(NC(=O)c2ccc([N+](=O)[O-])o2)c(C)c1 | x | x | -31% | 14µM* | u | -7%
CCOC(=O)C1=C(C)N(CCCC(=O)O)C(=O)NC1c1ccc([N+](=O)[O-])cc1 (configuration not stated) | i | -9% | u | -14%[8.37 µM] | -16% | -2%
COc1ccccc1CCC(=O)Nc1ccc(OC)c(S(=O)(=O)N2CCCCC2)c1 | x | x | u | 11µM* | u | x
COc1ccc(C(=O)C/C(=C\C(=O)c2ccc(C)cc2)c2ccccc2)cc1 | x | x | 10µM* | 11µM* | u | 13%
Cc1ccccc1OCc1nnc(SCC(=O)Nc2ccc(N3CCOCC3)c(Cl)c2)n1C | -24% | -21% | u | -6% | x | -3%
COc1ccc(C(=O)C2CCCN(Cc3cn(C)nc3-c3ccccc3)C2)cc1F (configuration not stated) | -12% | -19% | 9.3µM* | -25% | u | 1%
Cc1ccc(CN2CCN(CC(=O)N3CCC(C(N)=O)CC3)C2=O)cc1 | -11% | -8% | x | 18% | x | 21%
O=C(NCCOC(=O)c1ccc(S(=O)(=O)N2CCOCC2)cc1)c1cccnc1 | -6% | 1% | 2.3µM* | -17% | 1% | -8%
CC(=O)c1cccc(NC(=O)N2CCCC2C(=O)NCc2ccc(F)cc2)c1 (configuration not stated) | -13% | -1% | 10µM* | 4% | -7% | 7%
CCc1[nH]nc2c1C(c1cccnc1)C(C#N)=C(N)O2 (configuration not stated) | x | x | -17% | 12% | -12% | 2%
Cn1cnc2c1c(=O)n(Cc1ccc(Cl)cc1Cl)c(=O)n2C | x | x | 9.3µM* | -2% | -6% | -33%
Cc1cccc(C(=O)NC(C)c2ccc(-n3ccnc3)cc2)c1C (configuration not stated) | x | x | x | -1% | x | x
Cn1c(=O)c2c(nc(N3CCCCC3)n2C)n(C)c1=O | x | -7% | -9% | 4% | 17% | 19%
Cc1ccc(NC(=O)C2CCCN(c3nnc(C)c4c(C)n(-c5ccccc5)nc34)C2)cc1Cl (configuration not stated) | u | 11µM* | x | x | x | x
CCOC(=O)c1c(NC(=O)CN2C(=O)NC(C)(c3ccc(Cl)cc3)C2=O)sc(C(=O)NC)c1C (configuration not stated) | -2% | u | 4.7µM* | 14µM* | 8.3µM* | 14%
Cc1ccc(SCC(=O)OCC(=O)NCCc2ccc(S(N)(=O)=O)cc2)c(C)c1 | -2% | -3% | x | 10% | x | x
CCOc1ccc(CCn2c(-c3ccco3)nc3ccccc3c2=O)cc1OCC | x | x | u | 7.1µM* | x | 11%
CCO[C@@H]1OC(C(=O)Nc2ccccc2)=C[C@H](C2CC2)[C@H]1CCCO | 32% | 1% | u | u | u | 0%
SMILES | Vaccinia mCherry | VACV Venus inh | Pf growth 96h | HCV inh | Pf growth 48h | NS1 function inh
CCN1CCN(C2CC(=O)NC2=O)CC1 (configuration not stated) | x | x | 8.3µM* | x | 6% | x
CCc1ccc(C2c3[nH]c4ccccc4c3CCN2C(=O)CNC(N)=O)cc1 (configuration not stated) | -7% | -7% | -14% | 29% | u | 4%
O=C(NNC(=O)c1ccccc1Cl)c1cc2cc(OC(F)(F)F)ccc2[nH]1 | -20% | -16% | 22% | -2% | 2% | 3%
CCOC(=O)c1oc2ccc(S(=O)(=O)N3CCOCC3)cc2c1C | x | x | 1.9µM* | 4% | -3% | -17%
COc1c(C)cc(Br)cc1C(=O)Nc1cccc(NC(=O)c2ccco2)c1 | 3% | -23% | x | 6.3µM* | u | -20%[9.22 µM]
Cc1ccc(NC(=O)CN(C)C(C)C(=O)Nc2ccc(S(=O)(=O)N3CCCC3)cc2)cc1 (configuration not stated) | -24% | -21% | 12µM* | u | 12µM* | x
CC1CCCN(CCCNC(=O)C2CCC(CNS(=O)(=O)c3cccc4nsnc34)CC2)C1 (configuration not stated) | -18% | -10% | -6% | 5% | -13% | 13%
CC[C@@H](C)[C@H](NS(=O)(=O)c1ccc(C)cc1)C(=O)N1CCC(C(=O)NCC(=O)O)CC1 | x | -2% | -7% | 24% | 16% | -3%
C1CC1Cc1noc(CN2CCN(C3C4CC5CC(C4)CC3C5)CC2)n1 (configuration not stated) | x | x | 13µM* | 4% | 20% | 8%
O=S1(=O)[C@H]([C@H]2CC3c4ccccc4C2c2ccccc23)[C@@H](N2CCCCC2)[C@@H]1c1ccccc1 | x | x | x | x | x | -3%
O=S(=O)(c1cccc(-c2nnc(SCc3nc4ccccc4s3)o2)c1)N1CCOCC1 | 13µM* | u | -8% | u | 79% | -3%
COc1ccc(S(=O)(=O)N(C)CC(=O)NCCc2ccccc2)cc1OC | x | x | 15µM* | -21% | u | -4%
